{
  "source": "PubChem BioAssay (NCI)",
  "note": "Compounds without any hit were thinned out: in the full panel of roughly 83,000, 20% have a hit.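 Method: cells in 96-well plates; compound added at one concentration; 48 h incubation; percent growth measured; values under 10 scored active.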 Unmarked numbers belong to inactive results. Calls of active or inactive are those of the source.",
  "data": [
    {"tested_on": "HL-60(TB) leukemia", "experiment": "NCI-60 one-dose screen, 48 h (100 = growth as untreated, 0 = no growth, -100 = all killed)", "conditions": "10 µM unless noted", "values": [
      {"molecule": "COc1ccc(/C=C2/CN(CCC#N)C/C(=C\\c3ccc(OC)cc3)C2=O)cc1", "growth": "13.6%"},
      {"molecule": "CCCc1n(Cc2ccc3ccccc3c2)c2ccccc2[n+]1Cc1ccc2ccccc2c1", "growth": "-64.2% (active)"},
      {"molecule": "Cc1[nH]n(-c2cccc(Cl)c2)c(=O)c1/C=C1\\C=Nc2ccc(Br)cc21", "growth": "38.5%"},
      {"molecule": "CCOc1ccc(-c2nc3ccc(-c4nc5ccc(N6CCN(C)CC6)cc5[nH]4)cc3[nH]2)cc1OCC", "growth": "24.8%"},
      {"molecule": "CCN(C(=O)CCl)C(C)(C)C(SSSC(c1ccc(Cl)cc1)C(C)(C)N(CC)C(=O)CCl)c1ccc(Cl)cc1", "note": "(centres undefined)", "growth": "42.1%"},
      {"molecule": "Nc1nc2c(c(=O)[nH]1)C1(C(=O)Nc3ccccc31)c1c(nc(N)[nH]c1=O)N2", "growth": "108%"},
      {"molecule": "Cc1nc2ccc(-n3c(-c4ccc(Cl)cc4)nc4ccccc4c3=O)cc2n1Cc1ccccc1", "growth": "78.2%"},
      {"molecule": "CO[C@@H]1[C@H](N(C)C(=O)c2ccccc2)C[C@@H]2O[C@]1(C)n1c3ccccc3c3c4c(c5c6ccccc6n2c5c31)C(=O)NC4=O", "growth": "78.9%"},
      {"molecule": "COc1ccc(NS(=O)(=O)c2ccc(C)cc2)c([N+](=O)[O-])c1", "growth": "90.7%"},
      {"molecule": "N#Cc1c(-c2cccc(Cl)c2)cc(-c2cccc(F)c2)[nH]c1=O", "growth": "-58.3% (active)"},
      {"molecule": "CC(=O)CSc1ncnc2nc[nH]c12", "growth": "103%"},
      {"molecule": "Cc1cc(C)c([O-])c(CN(C)CCN(C)Cc2cc(C)cc(C)c2[O-])c1.O=C([O-])c1cccc(C(=O)[O-])n1.[Ti+4]", "growth": "-7.45% (active)"},
      {"molecule": "COc1ccc(CN2c3ccccc3CCc3ccccc32)cc1F", "growth": "-25.7% (active)"},
      {"molecule": "Cc1ccc(Nc2nccc(N(C)c3ccc4c(C)n(C)nc4c3)n2)cc1S(N)(=O)=O", "growth": "5.08% (active)"},
      {"molecule": "COc1cc(OC)cc(C(=O)Nc2cc(-c3cccnc3)nc(NCCCN3CCOCC3)n2)c1", "growth": "86.5%"},
      {"molecule": "O=C(c1ccccc1)C1(Br)CCCCC1", "growth": "106%"},
      {"molecule": "Cc1nc2cc(Nc3nc(Nc4ccc(F)cc4)nc(N4CCN(C)CC4)n3)ccc2n1Cc1ccccc1", "growth": "-56.9% (active)"},
      {"molecule": "CC(C)(C)CC(C)(C)N(CSc1ccc(Cl)cc1)CSc1ccc(Cl)cc1", "growth": "-35.3% (active)"},
      {"molecule": "CN1CCN(Cc2ccc(NC(=O)c3[nH]ncc3Nc3ncnc4c3CCC4)cc2)CC1", "growth": "-22.1% (active)"},
      {"molecule": "O=c1c2ccccc2n(C[C@H]2CO2)c2ccccc12", "growth": "-44.5% (active)"},
      {"molecule": "COc1cc(C2=NN(c3ccc(S(N)(=O)=O)cc3)C(c3ccc(Cl)cc3)C2)cc(OC)c1OC", "note": "(centres undefined)", "growth": "-25.8% (active)"},
      {"molecule": "C/C(=C\\CCc1ccoc1)CC/C=C(\\C)CCCNc1ccc(F)cc1", "growth": "9.6% (active)"},
      {"molecule": "O=C(CS)OCC(COC(=O)CS)(COC(=O)CS)COC(=O)CS", "growth": "67.2%"},
      {"molecule": "Nc1nc(Nc2ccc(F)cc2)nn1C(=O)c1cc(Cl)ccc1Cl", "growth": "65.1%"},
      {"molecule": "C=C1C(=O)O[C@H]2[C@H]1CC/C(CNC(=O)C(C)c1ccc(CC(C)C)cc1)=C\\CC[C@@]1(C)O[C@@H]21", "note": "(some centres undefined)", "growth": "-24.4% (active)"},
      {"molecule": "COc1cc(/C=N/OC(=O)Nc2ccccc2)cc(OC)c1OC", "growth": "99.2%"},
      {"molecule": "O=C(O)c1ccc(Nc2ncc3c(n2)-c2ccc(Cl)cc2C(c2c(F)cccc2F)=NC3)cc1", "growth": "22.6%"},
      {"molecule": "CCC(CCCN1C(=O)c2ccccc2C1=O)Nc1cc(OC)cc2cccnc12", "note": "(centres undefined)", "growth": "86.1%"},
      {"molecule": "CC(=O)O[C@H]1[C@H](CC#CC#CC[C@@H]2C[C@]3(C)[C@H]4CC=C5[C@H]6[C@@H](C)[C@H](C)CC[C@]6(C(=O)NCCN(CCN)CCN)CC[C@@]5(C)[C@]4(C)CC[C@H]3C(C)(C)[C@H]2OC(C)=O)C[C@]2(C)[C@H]3CC=C4[C@H]5[C@@H](C)[C@H](C)CC[C@]5(C(=O)NCCN(CCN)CCN)CC[C@@]4(C)[C@]3(C)CC[C@H]2C1(C)C", "growth": "34.2%"},
      {"molecule": "NC(=O)c1c(NC(=O)c2ccc(Cl)cc2)sc2c1CCC(=O)C2", "growth": "48.6%"},
      {"molecule": "COc1ccc(/C=C2\\COc3ccc(O)cc3C2=O)c(OC)c1", "growth": "11.2%"},
      {"molecule": "O=C(c1nc2ccccc2[nH]1)C1C(c2ccc(Br)cc2)C2CC3CCCC[C@H]3N2[C@@]12C(=O)Nc1cc(Cl)ccc12", "note": "(some centres undefined)", "growth": "12.4%"},
      {"molecule": "Cc1ccc(Cl)cc1Nc1nc(C(F)(F)F)ccc1C(=O)N/N=C/c1c(Cl)cccc1Cl", "growth": "17.3%"},
      {"molecule": "O=C(Nc1cccc([N+](=O)[O-])c1)NN1CCCCCC1", "growth": "112%"}
    ]}
  ]
}
